Mm-Cpn inhibitor = M. maripaludis TRiC chaperonin inhibition | purified Mm-Cpn ATPase, ADP Transcreener TR-FRET | Potency, µM (titrated, usually from 76.9 µM), without a hit: at the top dose activity, negative = inhibition, actives largely listed as inhibitors | 330,000 compounds, 0.031% hits; further: potency means the concentration at half of the fitted maximal effect; on the % scale 0 is the no-effect control and ±100 the full control effect; nearly all actives have a fitted effect of over 80% in size
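ATP (10 uM final) was added to archaeal chaperonin (25 nM final) after 10 min exposure to test compound at 37°C; after 30 min further incubation, ADP was detected by competitive TR-FRET.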
TCR activator = activators of T cell receptors | primary human leukocytes, anti-CD3, IL-2 HTRF, 48 h | Potency, µM (series often up to 9.22 µM), for inactives: top-dose activation of IL-2 secretion, usual class: activators | 330,000 tested, under 10 active; further: % of control where 0% means no effect
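HTRF read-out of IL-2 secretion: europium cryptate donor excited at 320nm, d2 acceptor emission at 665nm. Cells were primary human leukocytes incubated 48 hr with compounds and a-CD3 beads, supplying TCR signal only.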
CCT modulator = changes cytosolic chaperonin activity; activity change, % (no concentration beside the values), hits read low; purified chaperonin ATPase assay, HTRF ADP detection, 30 min; AID 651819; 360,000 compounds, 0.3% hits; in the data active means activity change below about -30%; further: on the % scale 0 is the no-effect control and ±100 the full control effect
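Enzyme 40 or 20 nM (batch-dependent) in Tris pH 7.4/KCl/MgCl2/DTT; cpd 76 uM single point; ATP 10 uM; 30 min 37 °C; Transcreener ADP HTRF detection, 30 min RT; ratio 665/615.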
B2AR arrestin = agonists driving beta-arrestin recruitment to human beta2-adrenergic receptor; beta-arrestin recruitment to beta2AR, cell-based reporter; Potency, µM (series often up to 46.1 µM), without a hit: at the top dose activation, most hits filed as activators; 330,000 compounds, 0.02% hits;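 further: potency means the concentration at half of the fitted maximal effect; 0% = DMSO controls and full agonism = EC100 isoproterenol or metaproterenol; nearly all actives have a fitted effect of over 65% in size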
TSHR antag = blocks TSH signaling through the human TSH receptor; 330,000 compounds, 0.2% hits; activity change, negative = inhibition, % at 11.5 µM; AID 504810; P16473; TSHR-expressing cells, TSH-stimulated cAMP HTRF, 2 h; stronger effect = lower value;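 active means activity change below a set negative limit, meaning inhibition stronger than a set level, cut at about -70% in these data; inconclusive means activity change between two set negative limits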; further: on the % scale 0 is the no-effect control and ±100 the full control effect
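Read-out is FRET at 665 nm (cryptate excitation 337 nm) from a cryptate-tagged anti-cAMP antibody, competed by cell cAMP against cAMP-d2. Compounds are tested on freshly harvested TSHR cells challenged with 4nM TSH (EC80) for 2 hours at 37 deg C.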
* hit, by the source's call; ? = inconclusive; / = no result shown; ! = a repeat was not active; [ ] = another dose, or the depositor's remark. Shown are actives, neighbours in structure and some others; about 0.5% of the full set was active somewhere. Unless noted, the call rests on the fitted dose curve; in most records, active means well fitted curve in the direction sought with a large enough effect; inconclusive means small, poorly fitted or top-dose-only effect, or another doubt; inactive means no such curve, though single readings can be large; an effect the other way counts as inactive or inconclusive.

SMILES	Mm-Cpn inhibitor	TCR activator	CCT modulator	B2AR arrestin	TSHR antag
CC1(C)CC(=O)C2=C(C1)N1C(=C(C#N)C2c2ccccc2Cl)N=C(N)c2ccccc21 (configuration not stated)	0%	3%	-2	2%	-10
NC(=O)C1CCN(c2oc(-c3ccc(F)cc3)nc2S(=O)(=O)c2ccccc2)CC1	0%	/	-1	0%	-7
CCSC1=NSC2=NC(=O)/C(=C\c3coc4ccccc4c3=O)C(=N)N12	0%	-4%[46.1 µM]	-1	-2%	-91*
O=C1c2cccnc2C(O)N1Cc1ccc(F)cc1 (configuration not stated)	0%	-3%[46.1 µM]	-32*	-2%	16
Cc1cnc(-c2nnc(N(C)C(=O)C3CCCO3)s2)cn1 (configuration not stated)	-2%	4%	-1	0%	13
C[C@@H](NC(=O)[C@@H]1Cc2ccccc2CN1)C(=O)NC1CCCCC1	0%	-5%	-3	0%	-134*
O=C1Nc2ccccc2C(=O)N2CCCCC12 (configuration not stated)	1%	-5%	-2	-1%	-7
O=C(O)c1cc(/C=C/C(=O)c2cc(F)ccc2O)c2c(c1)COCO2	-1%	3%	3	0%	-6
C#CCOCCOCCOCCNc1nc(N2CCN(C(=O)CCCCCCCCCCNC(=O)[C@H](CO)n3cc(CCCSC)nn3)CC2)nc(N2CCN(C(=O)CCCCCCCCCCNC(=O)[C@H](CCCCN)n3cc(CCO)nn3)CC2)n1	0%	-2%	-2	0%	6
O=C(NCc1ccccn1)C1CCCN(S(=O)(=O)c2cc(Cl)ccc2Cl)C1 (configuration not stated)	/	7%	1	/	/
CC(C)CC1=NN2C(=N)/C(=C\c3coc4ccccc4c3=O)C(=O)N=C2S1	4%	3%	-5	0%	-9
O=S(=O)(NCc1cccnc1)c1ccc(Cl)c2ccccc12	0%	4%	-1	0%	-3
O=S1(=O)CC(N2CCC(Cc3ccccc3)CC2)CN1C1CCCC1 (configuration not stated)	/	/	-4	/	/
COc1ccc(CCNC(=O)C2CCN(S(=O)(=O)c3cccc4cccnc34)CC2)cc1OC	-2%	-1%	-46*	1%	8
CCCn1c(=O)c2ccccc2n2c(=S)[nH]nc12	-6%	9%	0	-1%	-2
O=C(Cc1ccccc1[N+](=O)[O-])Nc1nccs1	-2%	-10%	-33*	0%	4
COCc1nn2c(N)c(-c3ccccc3)cnc2c1-c1ccccc1	-2%	-16%	-44*	-1%	-13
CCOc1ccc2[nH]c3c(NCCN(CC)CC)ncnc3c2c1	-1%	-9%	2	0%	-2
C=CCNC(=O)c1ccc(NC(=O)C2=CSCCO2)cc1	-2%	-1%	2	0%	-136*
C/C=C/c1ccc(OCCCCN2CCN(CC)CC2)c(OC)c1	0%	0%	-58*	0%	5
O=C(CCCC1=NS(=O)(=O)c2ccccc2N1)N1CCN(c2ccc(Cl)cc2)CC1	0%	-6%	-1	-1%	-6
CN(C(=O)C(C)(C)C)[C@H]1C[C@H]2c3[nH]c4ccccc4c3CCN2C(=O)[C@H]1CO	/	/	0	/	/
COc1ccc([C@@H]2CC=C(C(=O)O)[C@H](c3ccccc3)N2S(=O)(=O)c2ccccc2C)cc1	-1%	-10%	-49*	0%	-2
CN(C)S(=O)(=O)c1cccc(-c2nn(-c3ccccc3)cc2/C=C(\C#N)c2nc3ccccc3[nH]2)c1	-5%	-4%[46.1 µM]	-16	0%	-6
COc1ccc(-c2noc(CCC(=O)N3CCN(c4ccccc4C)CC3)n2)cc1	0%	-5%[46.1 µM]	-1	-1%	-18
SMILES	Mm-Cpn inhibitor	TCR activator	CCT modulator	B2AR arrestin	TSHR antag
COc1ccc(NC(=O)c2cccnc2NCCc2ccccc2)cc1	1%	6%	-3	-1%	1
Cc1cc(Cl)n2c(nc3cc(F)c(F)cc32)c1C#N	-6%	-2%	0	0%	-73*
Cc1nc(N2CCN(C)CC2)[nH]c(=O)c1Cc1cccc2ccccc12	-1%	-3%	2	-1%	-3
O=C1C(SCCO)=C(SCCO)C(=O)c2ccccc21	-16%	2%	0	-2%	-86*!
CCn1cc(C(=O)N2CCCc3ccccc32)c2cc(OC)c(OC)cc2c1=O	3%	3%	-30*	0%	-3
CCOc1ccc(N(CC(=O)Nc2cccnc2)S(=O)(=O)c2ccc(C)cc2)cc1	-1%	/	-1	?	12
Cc1ccc(OCC(=O)N2CCN(C(=O)CCC3CCCC3)CC2)cc1	0%	3%	-76*	0%	-11
Cc1ccccc1NC(=O)COC(=O)c1ccc(S(C)(=O)=O)c([N+](=O)[O-])c1	0%	0%	-1	0%	-46
Cn1cnnc1SCc1ccc(F)c2ccccc12	0%	0%	-2	0%	-6
CC(C)(C)c1ccccc1OCCCCN1CCCC1	1%	-1%	-5	0%	-7
CCOc1ccc(N2CC(C(=O)N3CC(C)OC(C)C3)CC2=O)cc1 (configuration not stated)	3%	-2%	-1	0%	-4
COc1cccc(-c2csc(N3CCN(S(=O)(=O)c4ccc(F)cc4)CC3)n2)c1	-15%	/	1	0%	-16
COc1ccc(-n2nc(C(=O)NCC(=O)NCCCN3CCN(C)CC3)c3ccccc3c2=O)cc1OC	0%	2%	0	0%	-11
Cc1cccc(NC(=O)c2cc(C)nc3ccccc23)c1	3%	0%	-39*	-1%	-4
COC(=O)c1c(-c2ccc(OC)cc2)sc2ccccc12	35µM*	/	/	3%	-20
Cc1cccc(OCCNc2cc(N3CCN(C)CC3)ccc2[N+](=O)[O-])c1	2%	1%[46.1 µM]	0	0%	2
Cc1ccc(S(=O)(=O)Nc2ccc(N=Nc3ccc(O)cc3)cc2)cc1	3%	-1%[46.1 µM]	0	-1%	-75*
O=C(CNC(=O)c1ccncc1)N/N=C/c1cc(Br)ccc1O	-1%	-6%[46.1 µM]	-1	-2%	5
CCOc1cc(C(=S)N2CCOCC2)ccc1OS(=O)(=O)c1ccccc1[N+](=O)[O-]	-4%	-12%[46.1 µM]	-1	1.2µM*	-3
CCn1c(SCC(=O)NCc2ccc3c(c2)OCO3)nnc1-c1ccncc1	0%	-5%	-53*	0%	14
CCOc1ccc(NC2=C(Cl)C(=O)N(C3CCCCC3)C2=O)cc1	-2%	-7%[46.1 µM]	-32*	-1%	-15
COc1ccc(N2CCN(C(CNC(=O)C(C)(C)C)c3ccco3)CC2)cc1 (configuration not stated)	-6%	3%	-1	0%	7
